Results: the supplement of paper PMC6555819

Tests used:
Test in all cases: PBM binding z-score (relative to random genomic background probes); higher = stronger binding; sequences stand for … in GC…GCGATTGACAGCGTAGAATGAAGG
[1] = system: FXR:RXRa (NR concentration 270 nM, RXRa partner concentration 90 nM)
Summary of the method: (§1)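 Random background probes are the reference for binding z-scores. These scores derive from regression-normalized fluorescence on custom Agilent 4×180K protein-binding microarrays incubated 1 h with ligand-free nuclear receptor dimers. Binding was detected with antibodies against each partner (one per run).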

[2] = system: LXRa:RXRa (NR concentration 270 nM, RXRa partner concentration 90 nM)
Summary of the method: as §1

[3] = system: LXRa homodimer (NR concentration 270 nM)
Summary of the method: as §1

[4] = system: LXRb:RXRa (NR concentration 270 nM, RXRa partner concentration 90 nM)
Summary of the method: as §1

[5] = system: LXRb homodimer (NR concentration 270 nM)
Summary of the method: as §1

[6] = system: PPARa:RXRa (NR concentration 270 nM, RXRa partner concentration 90 nM)
Summary of the method: as §1

[7] = system: PPARg:RXRa (NR concentration 180 nM, RXRa partner concentration 90 nM)
Summary of the method: as §1

[8] = system: PPARg:RXRa 270nM:90nM, anti-RXR (NR concentration 270 nM, RXRa partner concentration 90 nM)
Summary of the method: as §1

[9] = system: PPARg:RXRa 30nM:10nM, anti-RXR (NR concentration 30 nM, RXRa partner concentration 10 nM)
Summary of the method: as §1

[10] = system: PPARg:RXRa 90nM:30nM, anti-RXR (NR concentration 90 nM, RXRa partner concentration 30 nM)
Summary of the method: as §1

TAGCCTAGGTCATGGGCCAATATACCACGCGAAC gave a PBM binding z-score [1] of 4.48, a PBM binding z-score [2] of 3.55 and a PBM binding z-score [3] of 0.401. For the same sequence, the PBM binding z-score [4] was 2.56, the PBM binding z-score [5] was 0.00748 and the PBM binding z-score [6] was 4.3. The PBM binding z-score [7] was 4.22, the PBM binding z-score [8] was 3.93 and the PBM binding z-score [9] was 1.34. It also gave a PBM binding z-score [10] of 2.91.
TCATATAGGTAAAGGTGAAAATCGAACGATATGA showed a PBM binding z-score [1] of 1.01, a PBM binding z-score [2] of 1.19 and a PBM binding z-score [3] of -0.224. It also gave a PBM binding z-score [4] of 1.35, a PBM binding z-score [5] of 0.0615 and a PBM binding z-score [6] of 3.15. For the same sequence, the PBM binding z-score [7] was 4.11, the PBM binding z-score [8] was 4.4 and the PBM binding z-score [9] was 4.25. The PBM binding z-score [10] was 4.59.
Work on TCTAGTTGGTCAAGGGTCACACACTCGAAATGCG yielded a PBM binding z-score [1] of 4.17, a PBM binding z-score [2] of 3.76 and a PBM binding z-score [3] of 1.25. The PBM binding z-score [4] was 4.01, the PBM binding z-score [5] was 0.821 and the PBM binding z-score [6] was 5.27. It also gave a PBM binding z-score [7] of 9.83, a PBM binding z-score [8] of 8.51 and a PBM binding z-score [9] of 9.9. The PBM binding z-score [10] was 9.97.
For CGAACTAGGTCATCCAGCACAGTGAATACATTGA, the PBM binding z-score [1] was 4.05, the PBM binding z-score [2] was 2.64 and the PBM binding z-score [3] was 0.684. It also gave a PBM binding z-score [4] of 2.07, a PBM binding z-score [5] of 0.124 and a PBM binding z-score [6] of 4.78. The PBM binding z-score [7] was 7.47, the PBM binding z-score [8] was 6.28 and the PBM binding z-score [9] was 3.93. For the same sequence, the PBM binding z-score [10] was 5.81.
With CCTGCTATGTCAATGGTCAGCTAAAGCAGCTCGC the PBM binding z-score [1] was -0.419, the PBM binding z-score [2] was -0.17 and the PBM binding z-score [3] was -0.882. It also gave a PBM binding z-score [4] of -0.227, a PBM binding z-score [5] of -0.272 and a PBM binding z-score [6] of -0.207. For the same sequence, the PBM binding z-score [7] was 0.344, the PBM binding z-score [8] was 1.53 and the PBM binding z-score [9] was -0.198. For the same sequence, the PBM binding z-score [10] was 0.923.
TCTCGGAGGACACGAAGGTTAGAGCTTTCCAGAG showed a PBM binding z-score [1] of 0.31, a PBM binding z-score [2] of -0.0717 and a PBM binding z-score [3] of -0.684. The PBM binding z-score [4] was -0.246, the PBM binding z-score [5] was -1.26 and the PBM binding z-score [6] was 0.397. The PBM binding z-score [7] was -0.0287, the PBM binding z-score [8] was 1 and the PBM binding z-score [9] was 2.15. For the same sequence, the PBM binding z-score [10] was 1.58.
Sequence ATCGAAAGGTCGACGAGGGGAGTATACACCGTTT has a PBM binding z-score [1] of 4.13, a PBM binding z-score [2] of 3.51 and a PBM binding z-score [3] of 0.159. For the same sequence, the PBM binding z-score [4] was 2.8, the PBM binding z-score [5] was 1.07 and the PBM binding z-score [6] was 4.15. The PBM binding z-score [7] was 2.47, the PBM binding z-score [8] was 2.77 and the PBM binding z-score [9] was 0.952. It also gave a PBM binding z-score [10] of 1.67.
For TCTTGTAAATCAACAGGAGGTTAAGAAAGATCGA, the PBM binding z-score [1] was 0.826, the PBM binding z-score [2] was 1.32 and the PBM binding z-score [3] was 0.389. For the same sequence, the PBM binding z-score [4] was 1.1, the PBM binding z-score [5] was 0.0438 and the PBM binding z-score [6] was 1.36. The PBM binding z-score [7] was 0.285, the PBM binding z-score [8] was 2.05 and the PBM binding z-score [9] was 3.57. It also gave a PBM binding z-score [10] of 2.79.
In the case of GCAAGCAGGCCATTTGGGTCACTCAATGACGGGC, the PBM binding z-score [1] is reported as 0.00635, the PBM binding z-score [2] is reported as -0.402 and the PBM binding z-score [3] is reported as -0.429. The PBM binding z-score [4] was -0.137, the PBM binding z-score [5] was -0.801 and the PBM binding z-score [6] was 1.34. For the same sequence, the PBM binding z-score [7] was 0.661, the PBM binding z-score [8] was 0.661 and the PBM binding z-score [9] was -0.408. The PBM binding z-score [10] was 0.131.
